The structures appear in SMILES notation. The panel holds about 79,000 compounds, 15% with a hit somewhere; the sample as a whole holds those more often. A number with no mark means an inactive call. Activity calls are given as the source filed them. Cut-off read from the data, not from the text of the source: active = growth inhibition above about 70%; inactive = the rest.

The text below walks through data of PubChem BioAssay (NCI).

Assay [1] is described as follows: NCI Yeast Anticancer Drug Screen. Data for the rad50 strain (AID 155).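 Note: 0% = growth of vehicle-only cultures of the same strain.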 The note with it: S. cerevisiae rad50 strain growth inhibition, stronger effect = higher value. The essentials:
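Yeast carrying a defined DNA repair defect were exposed to test compounds, and growth was compared with vehicle-treated controls to give percent inhibition.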

The nature of assay [2]: NCI Yeast Anticancer Drug Screen. Data for the mec2-1 strain (AID 157). The conditions noted are these: S. cerevisiae mec2-1 strain, stronger effect = higher value. Summed up: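 mec2-1 yeast strain, carrying an alteration in DNA damage repair or cell cycle control, was exposed to compounds; growth inhibition was measured relative to vehicle-treated controls.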
Assay [3] in a line: NCI Yeast Anticancer Drug Screen. Data for the sgs1 mgt1 strain (AID 161).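 Note: 0% = growth of cultures given vehicle only.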 The conditions noted are these: S. cerevisiae sgs1 mgt1 strain, stronger effect = higher value. Summed up: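 Compounds are added to genetically altered yeast, and growth is compared with cultures given vehicle alone to give percent inhibition.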
The nature of assay [4]: NCI Yeast Anticancer Drug Screen. Data for the cln2 rad14 strain (AID 165).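 Note: 0% = growth equal to vehicle treated cultures.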 The conditions noted are these: S. cerevisiae cln2 rad14 strain, stronger effect = higher value. The essentials:
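Yeast carrying cln2 and rad14 alterations (cell cycle control and DNA damage repair) were exposed to compounds. Growth inhibition was measured against vehicle-treated controls.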

The nature of assay [5]: NCI Yeast Anticancer Drug Screen. Data for the bub3 strain (AID 167). The conditions noted are these: S. cerevisiae bub3 mutant strain, stronger effect = higher value. The essentials:
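Compounds were applied to a genetically altered yeast strain carrying a cell-cycle control defect. Growth inhibition was scored against vehicle-treated controls.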

Assay [6] in a line: NCI Yeast Anticancer Drug Screen. Data for the mlh1 rad18 strain (AID 175). The note with it: S. cerevisiae mlh1 rad18 strain growth inhibition, stronger effect = higher value. The essentials:
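Growth inhibition of the yeast strain was measured after compound exposure and expressed relative to vehicle-treated controls. The strain carries defined defects in DNA damage repair.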

[7] abbreviates: at 5.0 µM (retest, dose inferred, filed as 0.5).
Where [8] appears, read: at 50.0 µM (retest, dose inferred, filed as 5.0).

For the molecule `Nc1ncnc2c1ncn2C1OCC(OCc2ccccc2)C(OCc2ccccc2)C1OCc1ccccc1` (stereo not given), the growth inhibition in assay [1] (setting [7]) was 9%; in assay [1] (setting [8]) it was 99% (active); in assay [1] (at 50.0 µM), 98.3% (active); in assay [2] (setting [7]) it was -25%; in assay [2] (setting [8]) it was 100% (active); in assay [2] (at 50.0 µM), 96% (active). For the same molecule, the growth inhibition in assay [3] (setting [7]) was 13%; in assay [3] (setting [8]), 98% (active); in assay [3] (at 50.0 µM), 99.2% (active); in assay [4] (setting [7]) it was 6%; in assay [4] (setting [8]), 98% (active); in assay [4] (at 50.0 µM), 96.8% (active). Moreover, the growth inhibition in assay [5] (setting [7]) was 13%; in assay [5] (setting [8]), 99% (active); in assay [5] (at 50.0 µM), 97.5% (active); in assay [6] (setting [7]), -4%; in assay [6] (setting [8]) it was 99% (active); in assay [6] (at 50.0 µM), 98.1% (active).
Consider `CS(=O)(=O)N\N=C1/C=C\C(=N/NS(C)(=O)=O)CCc2ccc(cc2)CC1`, for which the growth inhibition was -1% in assay [1] (setting [7]); 77% (active) in assay [1] (setting [8]); 86.3% (active) in assay [1] (at 50.0 µM); 7% in assay [2] (setting [7]); 96% (active) in assay [2] (setting [8]); 88.8% (active) in assay [2] (at 50.0 µM). For the same molecule, the growth inhibition in assay [3] (setting [7]) was -34%; in assay [3] (setting [8]) it was 92% (active); in assay [3] (at 50.0 µM), 93.3% (active); in assay [4] (setting [7]) it was -1%; in assay [4] (setting [8]) it was 19%; in assay [4] (at 50.0 µM) it was 39.6%. The growth inhibition in assay [5] (setting [7]) was -4%; in assay [5] (setting [8]) it was 92% (active); in assay [5] (at 50.0 µM) it was 90% (active); in assay [6] (setting [7]), 5%; in assay [6] (setting [8]), 95% (active); in assay [6] (at 50.0 µM), 94.5% (active).
Turning to `O=[N+]([O-])c1cc(Br)cc(Br)c1O`, the growth inhibition is -2% in assay [1] (setting [7]); 19% in assay [1] (setting [8]); 61.6% in assay [1] (at 50.0 µM); 18% in assay [2] (setting [7]); 45% in assay [2] (setting [8]); 49.6% in assay [2] (at 50.0 µM). The growth inhibition in assay [3] (setting [7]) is 10%; in assay [3] (setting [8]), 38%; in assay [3] (at 50.0 µM) it was 40.4%; in assay [4] (setting [7]) it was 20%; in assay [4] (setting [8]) it was 41%; in assay [4] (at 50.0 µM) it was 82.7% (active). The growth inhibition in assay [5] (setting [7]) was -7%; in assay [5] (setting [8]) it was 30%; in assay [5] (at 50.0 µM), 75.8% (active); in assay [6] (setting [7]) it was 2%; in assay [6] (setting [8]), 56%; in assay [6] (at 50.0 µM), 68.4%.
On to `O=C(Oc1c([N+](=O)[O-])cc(-c2ccc([N+](=O)[O-])cc2)cc1[N+](=O)[O-])c1ccccc1`, for which the growth inhibition was 32% in assay [1] (setting [7]); 56% in assay [1] (setting [8]); 74.7% (active) in assay [1] (at 50.0 µM); 86% (active) in assay [2] (setting [7]); 89% (active) in assay [2] (setting [8]); 78.1% (active) in assay [2] (at 50.0 µM). Moreover, the growth inhibition in assay [3] (setting [7]) was 80% (active); in assay [3] (setting [8]), 87% (active); in assay [3] (at 50.0 µM), 82.5% (active); in assay [4] (setting [7]) it was 34%; in assay [4] (setting [8]) it was 76% (active); in assay [4] (at 50.0 µM), 79.3% (active). The growth inhibition in assay [5] (setting [7]) was 49%; in assay [5] (setting [8]) it was 74% (active); in assay [5] (at 50.0 µM) it was 74.3% (active); in assay [6] (setting [7]), 82% (active); in assay [6] (setting [8]) it was 83% (active); in assay [6] (at 50.0 µM), 82.7% (active).
For the molecule `C(=Nc1ccccc1)c1cn(Cc2ccccc2)c2ccccc12`, the growth inhibition in assay [1] (setting [7]) is 90% (active); in assay [1] (setting [8]), 95% (active); in assay [1] (at 50.0 µM), 83.1% (active); in assay [2] (setting [7]) it was 99% (active); in assay [2] (setting [8]), 99% (active); in assay [2] (at 50.0 µM) it was -10.2%. Further, the growth inhibition was 99% (active) in assay [3] (setting [7]); 99% (active) in assay [3] (setting [8]); 64.7% in assay [3] (at 50.0 µM); 100% (active) in assay [4] (setting [7]); 99% (active) in assay [4] (setting [8]); -12.6% in assay [4] (at 50.0 µM). The growth inhibition was 99% (active) in assay [5] (setting [7]); 99% (active) in assay [5] (setting [8]); 11.6% in assay [5] (at 50.0 µM); 99% (active) in assay [6] (setting [7]); 97% (active) in assay [6] (setting [8]); 36.9% in assay [6] (at 50.0 µM).
On to `COc1ccc(C=Nc2ccccc2O)cc1`, for which the growth inhibition is 26% in assay [1] (setting [7]); 44% in assay [1] (setting [8]); 59.1% in assay [1] (at 50.0 µM); 15% in assay [2] (setting [7]); 22% in assay [2] (setting [8]); 32.2% in assay [2] (at 50.0 µM). The growth inhibition in assay [3] (setting [7]) was 11%; in assay [3] (setting [8]) it was 15%; in assay [3] (at 50.0 µM), 39.5%; in assay [4] (setting [7]) it was -2%; in assay [4] (setting [8]), 13%; in assay [4] (at 50.0 µM) it was -15.9%. For the same molecule, the growth inhibition was 81% (active) in assay [5] (setting [7]); 74% (active) in assay [5] (setting [8]); 76.6% (active) in assay [5] (at 50.0 µM); 38% in assay [6] (setting [7]); 54% in assay [6] (setting [8]); 67.4% in assay [6] (at 50.0 µM).
Take `COc1cccc2c1OC(c1ccc(C#N)cc1)C([N+](=O)[O-])=C2` (stereo not given): the growth inhibition in assay [1] (setting [7]) is 84% (active); in assay [1] (setting [8]) it was 97% (active); in assay [1] (at 50.0 µM) it was 86.2% (active); in assay [2] (setting [7]) it was 84% (active); in assay [2] (setting [8]) it was 98% (active); in assay [2] (at 50.0 µM) it was 90.8% (active). Also, the growth inhibition in assay [3] (setting [7]) was 87% (active); in assay [3] (setting [8]), 98% (active); in assay [3] (at 50.0 µM), 87.2% (active); in assay [4] (setting [7]), 47%; in assay [4] (setting [8]) it was 97% (active); in assay [4] (at 50.0 µM), 89.8% (active). Also, the growth inhibition in assay [5] (setting [7]) was 74% (active); in assay [5] (setting [8]) it was 98% (active); in assay [5] (at 50.0 µM) it was 89.8% (active); in assay [6] (setting [7]), 92% (active); in assay [6] (setting [8]), 98% (active); in assay [6] (at 50.0 µM), 83.5% (active).
In the case of `O=C1c2cc(Br)ccc2NC1(c1c[nH]c2ccccc12)c1c[nH]c2ccccc12`, the growth inhibition in assay [1] (setting [7]) was 98% (active); in assay [1] (setting [8]), 95% (active); in assay [1] (at 50.0 µM) it was 91.8% (active); in assay [2] (setting [7]) it was 58%; in assay [2] (setting [8]), 90% (active); in assay [2] (at 50.0 µM), 94.8% (active). The growth inhibition is 99% (active) in assay [3] (setting [7]); 96% (active) in assay [3] (setting [8]); 94.6% (active) in assay [3] (at 50.0 µM); 98% (active) in assay [4] (setting [7]); 94% (active) in assay [4] (setting [8]); 93.2% (active) in assay [4] (at 50.0 µM). For the same molecule, the growth inhibition in assay [5] (setting [7]) was 95% (active); in assay [5] (setting [8]), 95% (active); in assay [5] (at 50.0 µM), 93.8% (active); in assay [6] (setting [7]) it was 99% (active); in assay [6] (setting [8]), 95% (active); in assay [6] (at 50.0 µM), 92.8% (active).
As to `CC(C)CCOC(=O)c1ccc(O)cc1.[Zn+2]`, the growth inhibition was 5% in assay [1] (setting [7]); 36% in assay [1] (setting [8]); 76.1% (active) in assay [1] (at 50.0 µM); -1% in assay [2] (setting [7]); 32% in assay [2] (setting [8]); 65.6% in assay [2] (at 50.0 µM). In addition, the growth inhibition was 3% in assay [3] (setting [7]); 29% in assay [3] (setting [8]); 76.8% (active) in assay [3] (at 50.0 µM); 2% in assay [4] (setting [7]); 17% in assay [4] (setting [8]); 37% in assay [4] (at 50.0 µM). The growth inhibition in assay [5] (setting [7]) was 53%; in assay [5] (setting [8]), 86% (active); in assay [5] (at 50.0 µM), 88.5% (active); in assay [6] (setting [7]), 3%; in assay [6] (setting [8]) it was 35%; in assay [6] (at 50.0 µM) it was 84.2% (active).
With `Nc1nc(N)c(N=O)c(Nc2cccc(Br)c2)n1`, the growth inhibition in assay [1] (setting [7]) is 57%; in assay [1] (setting [8]), 98% (active); in assay [1] (at 50.0 µM), 1.15%; in assay [2] (setting [7]), 46%; in assay [2] (setting [8]) it was 99% (active); in assay [2] (at 50.0 µM), 13.8%. Moreover, the growth inhibition is 70% (active) in assay [3] (setting [7]); 98% (active) in assay [3] (setting [8]); -6.85% in assay [3] (at 50.0 µM); 48% in assay [4] (setting [7]); 98% (active) in assay [4] (setting [8]); 76.7% (active) in assay [4] (at 50.0 µM). For the same molecule, the growth inhibition in assay [5] (setting [7]) is 50%; in assay [5] (setting [8]), 98% (active); in assay [5] (at 50.0 µM) it was 56.1%; in assay [6] (setting [7]), 64%; in assay [6] (setting [8]), 98% (active); in assay [6] (at 50.0 µM) it was 5.05%.
